Source: PubChem BioAssay AID651774 (Broad Institute, 2012)
Potency and affinity values are given separately. Activity calls are given as the source filed them. A call without a number means that no potency is given here. The rule behind the calls is not given here.

Assay: cytotoxicity in HeLa cells, dose response, cytotoxicity control, cell-based, 24 h, dry powder (AID 651774)
Details: HeLa viability, CellTiter-Glo ATP luminescence; series mostly up to 35 µM

Question: For `Cn1nnc(NCc2ccccc2)n1`, which outcome is on record?
Answer: Its outcome is “inactive”.

Question: With `O=C(Cc1ccccc1Cl)NC1CCCC1` as the compound, how does the outcome read?
Answer: The outcome was “inactive”.

Question: With `N#Cc1cccc(CC(=O)NC2CCCC2)c1` as the compound, how does the outcome read?
Answer: Its outcome is “inactive”.

Question: Which outcome does the source give for `N#Cc1ccc(CC(=O)NC2CCCC2)cc1` here?
Answer: Its outcome is “inactive”.

Question: For `O=C(Cc1ccc(-c2ccccc2)cc1)N1CCCCC1`, which outcome is on record?
Answer: The outcome was “inactive”.

Question: Which outcome does the source give for `CCn1nnc(NCc2ccc(C(C)C)cc2)n1` here?
Answer: Its outcome is “inactive”.

Question: With `CCCn1nnnc1NCc1ccc(C(C)C)cc1` as the compound, how does the outcome read?
Answer: The outcome was “inactive”.

Question: Which outcome does the source give for `O=C(Cc1cccc(C(F)(F)F)c1)NC1CCCC1` here?
Answer: Its outcome is “inactive”.

Question: For `CC(C(=O)NC1CCCC1)c1ccc(-c2ccccc2)cc1` (centres undefined), which outcome is on record?
Answer: Its outcome is “inactive”.

Question: For `Cc1cccc(CC(=O)NC2CCCC2)c1`, which outcome is on record?
Answer: The outcome was “inactive”.

Question: With `O=C(Cc1ccncc1)NC1CCCC1` as the compound, how does the outcome read?
Answer: Its outcome is “inactive”.

Question: For `O=C(Cc1cccnc1)NC1CCCC1`, which outcome is on record?
Answer: The outcome was “inactive”.

Question: With `O=C(O)Cc1ccc(-c2ccccc2)cc1` as the compound, how does the outcome read?
Answer: The outcome was “inactive”.

Question: For `O=C(Cc1ccc(OC(F)(F)F)cc1)NC1CCCC1`, which outcome is on record?
Answer: The outcome was “inactive”.

Question: For `CC(C)NC(=O)Cc1ccc(-c2ccccc2)cc1`, which outcome is on record?
Answer: Its outcome is “inactive”.

Question: For `O=C(Cc1ccc(-c2ccccc2)cc1)NCC1CCCC1`, which outcome is on record?
Answer: The outcome was “inactive”.

Question: Which outcome does the source give for `COc1ccc(CC(=O)NC2CCCC2)cc1` here?
Answer: The outcome was “inactive”.

Question: For `Cn1nnc(NCc2ccc(N3CCCC3)cc2)n1`, which outcome is on record?
Answer: Its outcome is “inactive”.

Question: Which outcome does the source give for `O=C(Cc1cccc(Cl)c1)NC1CCCC1` here?
Answer: The outcome was “inactive”.

Question: With `O=C(Cc1ccc(-c2ccccc2)cc1)N1CCOCC1` as the compound, how does the outcome read?
Answer: The outcome was “inactive”.

Question: With `CC(C)n1nnc(NCc2ccc(N3CCCC3)cc2)n1` as the compound, how does the outcome read?
Answer: The outcome was “inactive”.

Question: Which outcome does the source give for `O=C(Cc1ccc(C(F)(F)F)cc1)NC1CCCC1` here?
Answer: The outcome was “inactive”.

Question: With `CC(C)c1ccc(CNc2nn[nH]n2)cc1` as the compound, how does the outcome read?
Answer: Its outcome is “inactive”.

Question: For `O=C(Cc1ccccc1OC(F)(F)F)NC1CCCC1`, which outcome is on record?
Answer: Its outcome is “inactive”.

Question: With `CN(C)C(=O)Cc1ccc(-c2ccccc2)cc1` as the compound, how does the outcome read?
Answer: The outcome was “inactive”.

Question: Which outcome does the source give for `O=C(Cc1ccc(-c2ccccc2)cc1)NC1CCC1` here?
Answer: The outcome was “inactive”.

Question: For `Cn1nnnc1NCc1ccc(N2CCCC2)cc1`, which outcome is on record?
Answer: The outcome was “inactive”.

Question: For `O=C(Cc1ccccc1I)NC1CCCC1`, which outcome is on record?
Answer: Its outcome is “inactive”.

Question: Which outcome does the source give for `O=C(NCc1ccc(-c2ccccc2)cc1)C1CCCC1` here?
Answer: Its outcome is “inactive”.
